The source made the active and inactive calls. No rule for the calls is given here.
Assay: inhibition of Brca1/Bard1 split-luciferase complementation, confirmation, counter-screen for Mdm2/MdmX interaction inhibitor project, luminescence, single concentration (AID 504668)
Conditions: Brca1/Bard1 bimolecular luciferase complementation counterscreen, at 8 µM, hits give high values

Row | SMILES | inhibition
1 | CC(C)c1cc(C(=O)NC2CCCc3c2cnn3-c2ccccc2F)no1 (stereo not given) | 29.3% (active)
2 | O=C(Nc1ccc(Br)c(C(F)(F)F)c1)c1ccc(C(F)(F)F)cc1 | 28.7% (active)
3 | O=C(CCc1ccccc1)N/N=C/c1cc(Br)ccc1O | 26.9% (active)
4 | Cc1cccn2c(=O)c3cc(C(=O)NCCN4CCOCC4)c(=N)n(Cc4ccc(F)cc4)c3nc12 | 34.8% (active)
5 | C(=N\Nc1nc2ccccc2[nH]1)/c1cccc2nccnc12 | 31.8% (active)
6 | FC(F)(F)c1ccc(CN2C[C@@H]3C(c4ccccc4)C4(c5ccccc5)CC3(C4)[C@H]2c2ccccc2)cc1 (stereo not given in full) | 27.2% (active)
7 | O=c1c2cc(Br)ccc2nc(-c2cccc(C(F)(F)F)c2)n1O | 29.9% (active)
8 | O=C(Nc1ccc(Cl)cc1)Nc1ccc(N2CCCC2)c(S(=O)(=O)Nc2ccccc2Cl)c1 | 24% (active)
9 | CC(=O)Oc1c(-c2ccc(Br)o2)oc2ccccc2c1=O | 29.9% (active)
10 | COc1ccccc1-n1c(-c2ccccc2)c[n+]2c1CCc1ccccc1-2 | 29% (active)
11 | Cc1[nH]c(N=Nc2ccccc2)nc1N=Nc1ccccc1 | 24.1% (active)
12 | CN(C)C=Nc1ncc2c([nH]c3ccccc32)c1C#N | 23% (active)
13 | CC(NC(=O)CN(c1cccc(C(F)(F)F)c1)S(=O)(=O)c1ccc(Cl)c([N+](=O)[O-])c1)c1ccccc1 (stereo not given) | 35.1% (active)
14 | O=C(/C=C/c1ccccc1)NC(NC(=S)Nc1ccc(Cl)cc1Cl)C(Cl)(Cl)Cl (stereo not given) | 23.4% (active)
15 | O=C(Oc1ccnc2cc(Cl)ccc12)N1CCCCCC1 | 30% (active)
16 | O=c1c2ccccc2nc(N/N=C/c2c(O)ccc3ccccc23)n1O | 35.9% (active)
17 | Nc1nonc1-n1nnc(C(=O)N/N=C/c2cc(Cl)ccc2O)c1CN1CCCCCC1 | 32.2% (active)
18 | O=C(Nc1ccc(OC(F)(F)F)cc1)Nc1cccc([N+](=O)[O-])c1 | 35.8% (active)
19 | O=c1c2ccccc2nc(/C=C/c2cc(Br)ccc2O)n1CCO | 32.4% (active)
20 | O=C(Nc1nc(-c2ccccn2)cs1)c1cc(Cl)ccc1[N+](=O)[O-] | 32.3% (active)

Row | SMILES | inhibition
21 | COc1ccccc1C(NC(C)=O)c1cc(Cl)c2cccnc2c1O (stereo not given) | 31.2% (active)
22 | CCCSc1nnc(NC(=O)Nc2ccc(F)cc2)s1 | 28.5% (active)
23 | O=C(Oc1c(Cl)cc(Cl)c2cccnc12)c1cccs1 | 32.1% (active)
24 | CN(C)CCN(C(=O)/C=C/c1cccs1)c1nc2c(F)cc(F)cc2s1 | 28.9% (active)
25 | COc1ccc(Nc2ncnc3ccc(Br)cc23)cc1OC | 30.5% (active)
26 | CCN(CC)CCNC(=O)c1ccc(NC(=O)c2cn(-c3ccc(F)cc3)nc2-c2cccc(OC)c2)cc1 | 27.9% (active)
27 | CC1=[N+](C)c2ccc3ccccc3c2C1(C)C | 28.2% (active)
28 | Cc1ccc(S(=O)(=O)c2c(C)nn(C(C)(C)C)c2OC(=O)c2ccc(Br)o2)cc1 | 29.3% (active)
29 | O=C(c1ccc(Br)cc1)C(CN1CCOCC1)c1ccccc1 (stereo not given) | 24.6% (active)
30 | C=CCc1cccc(/C=N/NC(=O)c2ccc3nc[nH]c3c2)c1O | 26.2% (active)
31 | O=S(=O)(CCSc1nc2ccccc2o1)c1nc2ccccc2s1 | 35.6% (active)
32 | CCOc1cc(CNCCO)cc(Br)c1OCc1ccc(Cl)cc1Cl | 25.5% (active)
33 | O=c1cc(CSc2ccc(Cl)cc2)nc(-c2ccccn2)[nH]1 | 30.5% (active)
34 | O=C1/C(=C/c2ccc(F)cc2)SC(=S)N1CCCC(=O)N1CCCCC1CCO (stereo not given) | 23.7% (active)
35 | Cn1cccc1-c1cc(C(=O)N/N=C/c2cc(Br)ccc2O)[nH]n1 | 25.9% (active)
36 | C[C@@H](NC(=O)OC(C)(C)C)c1nnc(S(=O)(=O)Cc2ccccc2)o1 | 24.9% (active)
37 | Cc1ccc(N=c2c([N+](=O)[O-])nn(-c3ccc4c(c3)OCCO4)n2O)cc1F | 23.7% (active)
38 | Cc1ccn2c(Nc3ccccc3C)c(-c3ccccn3)nc2c1 | 31.7% (active)
39 | Cc1ccc(C(C)C)c(OCc2nn(CC(=O)c3ccc(Cl)cc3)c3[n+]2CCCCC3)c1 | 25% (active)
40 | Cc1cccc(C(=O)NC(C(=O)Nc2nc(-c3ccccn3)cs2)C(C)C)c1 (stereo not given) | 30.7% (active)
